Compounds with a hit are over-represented: about 19% of the library has one in this group of screens.
KB-V1 cytotox = kills drug-selected multidrug resistant KB-V1 cells. KB-V1 MDR cells viability, CellTiter-Glo, 72 h. Potency, µM (titrated, usually from 46.1 µM), most hits filed as cytotoxic. 3.4% of 400,000 active. AID 1347076; also: nearly all actives have a fitted effect of over 60% in size
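KB-V1 MDR subline cells in DMEM (phenol-red free, 10% FBS) exposed to compounds in qHTS concentration series for 72 h at 37 degrees C. Viability read by CellTiter-Glo luminescence; concentration-effect curves fitted after normalization and correction.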
DT40 TDP1 CPT = DT40-hTDP1 cell growth loss with CPT; chicken DT40 Tdp1-/-;hTDP1 cells + 20 nM CPT, ATP luminescence, 48 h; Potency, µM (highest dose often 46.2 µM), without a hit: at the highest dose activity change, negative = growth inhibition, usual class: inhibitors; 12% of 420,000 active; also: nearly all actives have a fitted effect of over 55% in size
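Chicken DT40 Tdp1-/- cells complemented with human TDP1, 400 cells/well, exposed to compounds plus 20 nM camptothecin for at least 48 h at 37 C; viability read as ATP content by CellTiter-Glo luminescence.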
HT1080 IDH1KD tx = HT-1080 IDH1 knockdown cell toxicity (counter line); HT-1080 IDH1 knockdown viability, ATP luminescence, 48 h; Potency, µM (titrated, usually from 46.1 µM), inactives show top-dose activity, negative = toxicity, usual class: cytotoxic; 2% of 360,000 active; AID 686971;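 also: 0% = DMSO wells and -100% = cell-free medium wells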
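Viability of IDH1-knockdown HT-1080 fibrosarcoma cells was assessed by CellTiter-Glo after 48 h at 37 °C with titrated compound; concentration-effect curves were classified by fit quality and response size.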
TDP1 cell noCPT = qHTS for Inhibitors of human tyrosyl-DNA phosphodiesterase 1 (TDP1): qHTS in cells in absence of CPT. 15% of 420,000 active. DT40 Tdp1-/- hTDP1 cells, no CPT, ATP luminescence, 48 h. Potency, µM (titrated, usually from 46.2 µM), for the others: at the highest dose activity change, negative = growth inhibition, most hits filed as inhibitors. AID 686978, 2013; also: nearly all actives have a fitted effect of over 55% in size
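Seeded 400 DT40-hTDP1 cells/well (vehicle DMSO, no 20 nM CPT); pinned compounds; ≥48 hr at 37 °C; CellTiter-Glo luminescence as viability measure.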
HT1080-NT tox = kills 2HG-producing HT-1080-NT fibrosarcoma cells; HT-1080-NT fibrosarcoma viability, CellTiter-Glo ATP luminescence, 48 h; Potency, µM (series often up to 46.1 µM), without a hit: at the highest dose activity, negative = less viability, hits mostly cytotoxic; 1.6% of 360,000 active;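 also: NT is the 2HG producing partner of a matched IDH1 knockdown line; 0% = DMSO-treated cells and -100% = media-only wells without cells; nearly all actives have a fitted effect of over 55% in size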
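Viability of the 2HG-overproducing fibrosarcoma line after 48 hours of compound exposure at 37 degrees C was determined by luminescence with CellTiter-Glo, and concentration-effect curves were then fitted and categorized.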
KB-3-1 cytotox = KB-3-1 parental cell cytotoxicity. Potency, µM (series often up to 46.1 µM), most hits filed as cytotoxic. 1.4% of 400,000 active. AID 1347075. KB-3-1 viability, CellTiter-Glo ATP luminescence, 72 h; also: nearly all actives have a fitted effect of over 60% in size
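Parental KB-3-1 viability, qHTS format: 72 h compound exposure, 37 °C; CellTiter-Glo; media-only wells and DMSO plates as controls; concentration-effect fits on corrected data.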
An asterisk follows results filed as active; i = inactive; ? = inconclusive; nt = not tested or not shown; [ ] = dose if it differs, or a comment. Calls follow the shape of the dose curve; as a rule, active = well fitted curve in the direction sought with a large enough effect; inconclusive = small, poorly fitted or top-dose-only effect, or another doubt; inactive = no such curve, though single readings can be large; an effect the other way counts as inactive or inconclusive. Unless noted, % is scaled to controls: 0 for no effect and ±100 for the full control effect; potency is read from the fitted curve at half-maximal effect.

SMILES	KB-V1 cytotox	DT40 TDP1 CPT	HT1080 IDH1KD tx	TDP1 cell noCPT	HT1080-NT tox	KB-3-1 cytotox
O=C1c2cc3ccccc3c(-c3ccccc3)c2C(=O)N1c1ccccn1	13µM*	-7.7%	1.2%	-29.0%	2.2%	i
CCSc1nc2sc3c(c2c(=O)n1CC)CC(C)(C)OC3	i	?	11.3%	?	12.3%	i
CCn1c(=O)c2cc(C(=O)N(C)c3cc(C)ccc3OC)sc2c2ccccc21	23.1µM*	?	-1.7%	?	-6.7%	i
COc1ccc(-c2csc3ncnc(N4CCN(c5ccccc5OC)CC4)c23)cc1	?	?	-6.5%	18.4µM*	-18.5%	?
O=C(Nc1cnc(N2CCN(c3ccccc3)CC2)c(C(=O)O)c1)c1cccs1	?	2.7%	nt	-20.6%	nt	i
CCCCNC(=S)NNC(=O)c1csc(C(C)C)c1	23.1µM*	?	-6.4%	?	-20.2%	i
CCC(=O)N1CCc2cc(S(=O)(=O)NCCC(=O)NC3CCCCCC3)ccc21	i	?	0.5%	-26.1%	-5.5%	i
COCC(=O)N1CCC(Oc2ccc(C(=O)N[C@H](C(=O)OC)C(C)C)cc2)CC1	i	-6.4%	13.6%	7.1%	16.7%	i
O=c1cnc2ccccc2n1Cc1ccc(Br)cc1	?	5.2%	?	?	?	i
CC(C)NS(=O)(=O)c1ccc(NC(=O)C(C)Oc2ccc(C(=O)c3ccccc3)cc2)cc1 (centres undefined)	?	23.1µM*	?	18.4µM*	?	?
Cc1cccc(C)c1NC(=O)CC12CCCN1CCC2	nt	?	nt	-20.1%	nt	nt
C=CC(COCc1ccccc1)N(C(=O)OC(C)(C)C)S(=O)(=O)c1ccccc1Br (centres undefined)	?	?	-9.9%	16.4µM*	-17.8%	i
CC(C)CCOc1ccc(Oc2nc(N(C)C)nc(N(C)C)n2)nn1	nt	18.4µM*	nt	?	nt	nt
CCc1nc2cc(C(=O)N3CCC[C@H]3C(=O)OC)cc(NC(=O)c3ccccc3OC)c2n1C	nt	18.5%[9.04 µM]	nt	-20.8%	nt	nt
Cc1cccc(N(C)S(=O)(=O)c2ccc(-c3cc(C)no3)s2)c1	?	0.82µM*	0.581µM*	0.651µM*	?	?
CCOC(=O)C1=C(C)NC2=C(C(=O)CCC2)C1c1cn(Cc2ccc(Cl)cc2Cl)nc1-c1ccccc1 (centres undefined)	?	16.4µM*	?	20.6µM*	?	16.4µM*
CCCCCn1c(=S)[nH]c2cc(C(=O)N3CCN(C(=O)OCC)CC3)ccc2c1=O	?	-22.8%	14.7%	?	5.8%	i
Cc1onc(C(=O)NN)c1C(=O)Nc1ncc(C(F)(F)F)cc1Cl	i	-10.1%	?	-18.3%	-20.8%	i
CC(=O)c1ccc(NC(=O)C2=CC(c3ccc(C)cc3)=NS(=O)(=O)N2C)cc1	i	8.2µM*	nt	4.11µM*	nt	i
CCc1c(-c2ccc(OC)cc2)ncn1Cc1cccc(-c2ccccc2)c1	16.4µM*	7.31µM*	?	4.61µM*	?	?
OCc1cc([C@@H](O)CNCCCCCCOCCCCc2ccccc2)ccc1O	i	9.44µM*	nt	10.6µM*	nt	i
S=C(NCCc1ccc(Cl)cc1)NC1CC1	?	-1.3%	10.7%	-0.1%	10.9%	i
O=C(NCCCN1CCOCC1)NC12CC3CC(CC(C3)C1)C2	?	-14.6%	0.9%	-28.5%	-3.7%	i
